Rows were chosen to be rich in hits. Some 11% of all compounds tested hit in one or more screens of this group.
USP17 inh = inhibitors of human USP17 deubiquitinase; purified USP17, Ub-rhodamine cleavage fluorescence, 3 h; 47,000 compounds, 6.5% hits; A8MUK1; inhibition, % at 50 µM
USP30 inh = inhibitors of human USP30 deubiquitinase; Q70CQ3; purified USP30, Ub-rhodamine cleavage fluorescence; inhibition, % at 25 µM; 47,000 compounds, 5.3% hits; AID 1645860
USP28 block = blocks human USP28 ubiquitin-rhodamine cleavage; AID 1645857; purified USP28, Ub-rhodamine cleavage fluorescence, 30 min; 47,000 compounds, 3% hits; inhibition, % at 25 µM; Q96RU2
* = called active by the depositor; i = inactive; · = not tested or not shown. Rule as the data show it: active = inhibition above about 30%; inactive = the rest.

SMILES | USP17 inh | USP30 inh | USP28 block
CNc1ncc(C(=O)c2ccc(Br)cc2)s1 | 47* | 39* | 3
CCC(=O)N1c2ccc(S(=O)(=O)NCC(=O)NCc3ccc(C)cc3)cc2CC1C (stereo not drawn) | 15 | 34* | 19
Cc1ccc2c(=O)c(C(=O)N3CCCCC3)cn(CC(=O)NC3CCCCC3)c2n1 | -14 | -14 | -12
Cc1nnc2ccc(C(=O)NC3CCN(Cc4ccccc4)CC3)cn12 | -23 | -39 | -20
Cc1nnc(-c2nnc(N3CCN(C(C)C)CC3)c3ccccc23)o1 | -13 | -26 | -9
COc1cccc(C(=O)Nc2ccc3nc(N4CCN(c5ncccn5)CC4)cc(C)c3c2)c1OC | 59* | 85* | 24
Cc1ccccc1C(=O)N1CCCn2nnc(Cn3cccn3)c2C1 | -8 | -9 | -4
C/C1=C/C=C/C=C\[C@H](C)[C@@H](O)CC(=O)/C(C)=C/C[C@H](O)/C=C/[C@H](C)[C@H](O)[C@@H](C)/C=C(\C)C(=O)c2c(O)c(C)cc3c2C(=O)C=C(NC1=O)C3=O | 21 | -284 | -47
COc1cccc(-n2cc(-c3nc(-c4cccnc4)no3)c3ccccc3c2=O)c1 | 28 | 31* | 15
O=c1[nH]c(C2CCN(S(=O)(=O)c3ccccc3)CC2)nc2c1nnn2Cc1c(Cl)cccc1Cl | 10 | 39* | 27
CN(C(=O)Cc1cccc(F)c1)c1nc2c(s1)CCc1occc1-2 | -22 | -64 | -11
COc1ccc(NC(=O)CSc2nccn2C2CCCCC2)cc1 | -6 | 15 | -7
Cn1nccc1CN1CCC2(C/C=C/CNC(=O)c3ccccc3OCCNC2=O)CC1 | 5 | 1 | -2
COc1cccc(C(=O)NCc2cc(-c3ccc(F)cc3F)on2)c1OC | 0 | 40* | 0
COC(=O)CC1CC23OC2(C(=O)c2c(O)cccc2C3=O)C(C)O1 (stereo not drawn) | 65* | -78 | 25
CC(=O)c1ccc(NC(=O)C2CCN(c3cncnc3N3CCCC3)CC2)cc1 | -14 | -12 | 89*
Cc1cc(-c2ccc(S(=O)(=O)N3CCOCC3)cc2)nc2ccccc12 | -139 | i | -238
C[C@]12C(=O)N(c3ccccc3C(=O)NC3CCCCC3)C(=O)N1CCc1c2[nH]c2ccccc12 | 45* | 32* | 6
O=C(C1Cn2ccnc2C2(CCN(S(=O)(=O)c3ccccc3)CC2)O1)N1CCOCC1 (stereo not drawn) | -32 | -36 | -12
Cc1nn(-c2ccc(F)cc2)c2c1C(C(=O)c1ccc3c(c1)OCO3)CC(=O)N2 (stereo not drawn) | 5 | 11 | 4
CCOC(=O)C1CCN(c2nc3ccccc3n2Cc2cccc(F)c2)CC1 | 6 | -58 | -8
COc1ccc(-c2cc3c(=O)n(CC(=O)NCCCN4CCCC4)ncn3n2)cc1 | 60* | 47* | 10
CSc1cccc(NC(=O)C2C3C=CC4(O3)C2C(=O)N(C2CC2)C4C(=O)NC2CCCCC2)c1 (stereo not drawn) | 3 | 13 | -1
COc1cccc(NC(=O)C(C(=O)Nc2cccc(OC)c2)c2ccccc2)c1 | 14 | 14 | 11
CCn1c(CN2CCCC(c3nc(-c4cccnc4)n[nH]3)C2)nc2ccccc21 (stereo not drawn) | -42 | -20 | 71*
SMILES | USP17 inh | USP30 inh | USP28 block
CCCN1Cc2cccc(C(=O)Nc3ccc(S(=O)(=O)N4CCOCC4)cc3)c2C1=O | 0 | 14 | 9
CCN(CC)C(=O)CN1C(=O)C2(Nc3ccccc3C(=O)N2c2ccccc2)c2ccccc21 (stereo not drawn) | 0 | 2 | 7
Nc1ccc2oc(-c3cccc(-c4nc5cc(N)ccc5o4)n3)nc2c1 | 53* | 68* | 48*
O=C(Nc1cnc(N2CCOCC2)nc1)c1ccc(Cl)cc1 | 14 | -2 | 25
Cc1ccccc1Nc1nc(N)nc(CN(C)Cc2ccc(C(C)(C)C)cc2)n1 | -18 | -37 | -13
Cc1ccsc1C1CCCCCN1S(=O)(=O)c1ccccc1F (stereo not drawn) | 10 | -22 | -4
O=C(NCc1csc(-c2ccccc2)n1)c1ccccc1Cl | -2 | 0 | 11
O=C1CSC(c2cccnc2)N1c1ccc(C(F)(F)F)cc1 (stereo not drawn) | 3 | 16 | 1
Cc1ccccc1-c1nc(NC(=O)COc2ccc(F)cc2)no1 | 4 | 36* | 6
CCN1CCn2c(nc3cc(C(=O)NC4CCCCC4)ccc32)C1 | -153 | i | -158
Cc1ccc(C)c(NC(=O)c2c(C)sc3c(=O)n(C(C)C)cnc23)c1 | 44* | 45* | -2
CCc1nc(SCC(=O)NCCc2ccc(OC)c(OC)c2)c2oc3ccccc3c2n1 | -7 | 21 | 8
O=C(OCc1ccc(Br)cc1)c1ccc2ccccc2n1 | 22 | 23 | 82*
Cc1noc(-c2csc(C(=O)NCc3ccccc3Cl)n2)n1 | 4 | 23 | 6
c1ccc2c(-c3nc(C4CC4)no3)nnc(NC3CCCC3)c2c1 | 13 | 39* | 36*
CC(=O)c1ccc(NC(=O)Cn2cnc3c(cnn3C(C)(C)C)c2=O)cc1 | -10 | -14 | 2

Assay outcomes deposited in PubChem BioAssay by Buhrlage Lab, Dana-Farber Cancer Institute and Novartis Institutes for BioMedical Research (Cambridge, Mass).
